Results taken from PubChem BioAssay AID1671194 (National Center for Advancing Translational Sciences (NCATS), 2021).
The campaign covered roughly 140,000 compounds. About 240 (0.17%) were called active. Another 9% or so got no clear call; they are omitted. Calls follow the shape of the dose curve; as a rule, active = well fitted inhibition curve with a large enough effect; inconclusive = small, poorly fitted or top-dose-only effect; inactive = no such curve, though single readings can be large or run the other way. Shown is part of a subset that was picked to be rich in actives.

test: Primary qHTS assay for inhibitors of alpha-synuclein gene (SNCA) expression; details: HEK-293 SNCA-luciferase knock-in, luminescence, 24 h; series mostly up to 57.2 µM; activity change, negative = inhibition: at the top concentration; also: nearly all actives have a fitted effect of over 45% in size
Excerpt: Assay Submitter (PI): Daniel R. Scoles Ph.D.
Department of Neurology, University of Utah, Salt Lake City, Utah
Accumulation of alpha-synuclein is a main underlying pathological feature of Parkinson's disease (PD) and alpha-synucleinopathies, for which lowering expression of the alpha-synuclein gene (SNCA) is a potential therapeutic avenue. Using a cell-based luciferase reporter of SNCA expression we performed a quantitative high throughput screen (qHTS) of 155,885 compounds in dose response. The screening assay was generated using genome editing to insert the luciferase gene downstream and in frame of the SNCA gene in HEK-293 cells (1). A viability counterscreen using GF-AFC was used to eliminate cytotoxic and false positive compounds. After in silico analysis (clustering, removal of frequent hitter nuisance chemotypes), inhibitor compounds from the primary screen were selected for follow up and re-tested at 11-doses in the SNCA-luc cells (luciferase and GF-AFC confirmation), and in CMV-luc expressing cell line to flag general transcriptional repressors.
Described herein are the results of the primary screen for SNCA inhibitors; decrease in luciferase signal (inhibition of the SNCA gene expression) is the desired output for this assay.
1. Dansithong, W., Paul, S., Scoles, D. R., Pulst, S. M., and Huynh, D. P. (2015) Generation of SNCA Cell Models Using Zinc Finger Nuclease (ZFN) Technology for Efficient High-Throughput Drug Screening. PLoS ONE 10, e0136930.
SEQUENCE No. (e.g., 1, 2, 3, etc.); […] (e.g., Cells, Incubation, Reagent, etc.); VALUE; DESCRIPTION
1; Cells; 4 uL; Dispense 1500 HEK-293-SNCA-luc cells/well into Greiner 1536-well white / solid bottom tissue culture treated plate. The plate was covered with metal lids with gas-exchange holes.
2; Incubate; 24 hours; Incubate at 37C, 5% CO2, 95% RH.
3; Compounds; 23 nL; Compounds and controls were transferred via a Kalypsys Pin Tool (Wako USA) equipped with a 1536-slotted pin array. The plate was covered with metal lids with gas-exchange holes.
4; Incubate; 24 hours; Incubate at 37C, 5% CO2, 95% RH.
5; Dispense; 1 uL; Dispense Gly-Phe-7-amino-4-trifluoromethylcoumarin (GF-AFC, prepared at 125 uM in PBS) was added. The plate was covered with metal lids with gas-exchange holes.
6; Incubate; 30 min; Incubate at 37C, 5% CO2.
7; Detector; Fluorescence; Measure fluorescence with ViewLux microplate reader (PerkinElmer) equipped with 405/10 excitation and 540/25 emission filters.
8; Dispense; 3 uL; Dispense ONE-Glo ([…]) lucifase detection reagent was added to each well. Plates were covered with metal lids with gas-exchange holes.
9; Incubate; 15 min; Incubate at room temperature.
10; Detector; Luminescence; Measure luminescence with ViewLux microplate reader (PerkinElmer) equipped with clear filters.
NOTES (numbers refer to sequence above)
1; HEK-293-SNCA-luc were cultured and suspended in phenol-red free DMEM (4.5 g/L glucose, 25 mM HEPES, cat #21063 (Thermo)).
3; Compounds were added to the assay plate in an 11-point intra plate dose response, 1:3 titration in DMSO with a final concentration range of […]. Vehicle-only plates, with DMSO being pin-transferred to every well, were inserted at the beginning of screening runs to confirm expected assay performance. […]
10; Signals were analyzed, and dose-response curves were fit using the Hill equation. […]
Potency is read from the fitted curve at half-maximal effect.

| SMILES | Potency | activity change, negative = inhibition |
| --- | --- | --- |
| CC(=Cc1csc(C)n1)[C@@H]1C[C@H]2O[C@]2(C)CCC[C@H](C)[C@@H](O)[C@@H](C)C(=O)C(C)(C)[C@@H](O)CC(=O)O1 | – | -26.4% (inactive) |
| CN(Cc1ccccc1)C[C@H]1CN2CC[C@H]1C[C@@H]2CNC(=O)Nc1ccsc1 | – | -2.49% [at 87.6 µM] (inactive) |
| CCOC(=O)[C@H]1CN(C(=O)NC2CCCC2)[C@]2(C)C(=O)Nc3ccccc3[C@H]12 | – | 18.1% [at 25.6 µM] (inactive) |
| Cc1nc(-c2ccc(C(F)(F)F)cc2)cc([C@H]2CN3CC[C@H]2C[C@@H]3CNC(=O)C2CCC2)n1 | – | -32.3% (inactive) |
| CC[C@H]1C=CC=CC[C@@H](C)[C@H](O)[C@@](C)(O)C(=O)[C@@H](C)[C@H](O)[C@@H](C)C(=O)[C@@H](C)[C@H](O)[C@@H](C)C=CC(=O)O[C@@H]2[C@@H](C)[C@H](CC1)O[C@]1(CC[C@H](C)[C@H](C[C@@H](C)O)O1)[C@H]2C | 1.71 µM (active) | – |
